Compound activity: PubChem, several laboratories
Tat export inh = E. coli Tat export inhibitors, primary screen, MC4100, TorA-mCherry reporter, fluorescence, single point; inhibition, % at 10 µM; 340,000 tested, 0.036% active; AID 488895, 2010;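 active = mean replicate inhibition at least 50% and at least half of replicates individually reaching 50%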;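 note: exported cargo escapes ClpAP degradation while cytoplasmic cargo is degraded and loses fluorescence; 0% = median of neutral control wells and 100% = median of NaSCN control wells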
E coli growth-1 = E. coli growth inhibition, primary screen, OD600 | Escherichia coli growth, 23 h; stronger effect = lower value | OD600 absorbance (concentration not given with the values) | 330,000 tested, 0.21% active | AID 1053175, 2014;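 active = OD600 absorbance below the run mean of sample wells minus 3.6 SD, in any replicate, cut at about 0.56 in these data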
AddAB inh = growth inhibition of E. coli expressing H. pylori AddAB, primary screen, AddAB inhibitor project, absorbance. inhibition, % at 11.9 µM. 330,000 tested, 0.29% active; in the data active = inhibition above about 12%;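 note: 0% = vehicle wells of infected cells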
phage Ecoli inh = growth loss of phage-infected E. coli, primary screen, RecBCD inhibitor project, absorbance, with phage, HTS | inhibition, % at 11.9 µM | 360,000 tested, 0.26% active; in the data active = inhibition above about 11%
E coli growth-2 = E. coli V3065 growth inhibition, primary screen, counter-screen for AddAB inhibitor project, absorbance, OD600 | 18 h | inhibition, % at 11.9 µM | 330,000 tested, 0.27% active | AID 449728, 2010;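 active = inhibition above the campaign's mean inhibition across all tested compounds plus 3 SD, cut at about 9.9% in these data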;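 note: uninfected addAB+ strain grown without phage in ampicillin broth; 0% = DMSO wells and 100% = ciprofloxacin 0.95 µg/ml wells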
Active calls of the source: *; · = not tested or not shown. An excerpt weighted towards active compounds, which were near 0.51% of everything screened.

SMILES | Tat export inh | E coli growth-1 | AddAB inh | phage Ecoli inh | E coli growth-2
Cc1ccccc1C(=O)OC1C(Cc2ccccc2)NS(=O)(=O)C2CC3C=C[C@]12O3 (stereo not given in full) | · | 0.71 | · | · | ·
OCCNc1nc(Nc2ccc(Br)cc2)nc2ccccc12 | · | 0.4* | -2 | 4 | -1
CCOC(=O)c1ccc(S(=O)(=O)NCCN(CC)CC)cc1 | -7 | 0.44* | 0 | 3 | 1
CCCCCCCN(c1ccccc1)[C@@H]1C[C@H]2CCCC(=O)N3CC[C@@H](C1)[C@@H]23 | 51* | · | · | 4 | ·
Nc1c(Cl)ncnc1N/N=C/c1ccnc2ccccc12 | -3 | · | 3 | 3 | -1
Cc1noc(C)c1NC(=O)N(C)CC1Oc2c(NC(=O)Nc3ccc4c(c3)OCO4)cccc2C(=O)N(C(C)CO)CC1C (stereo not given) | · | 0.69 | · | · | ·
S=C(NCc1ccc(Cl)cc1Cl)Nc1ccccc1 | 7 | 0.61 | 7 | 5 | 2
CCOc1ccc(C(=O)Nc2ccc(N3CCN(C)CC3)cc2)cc1 | -2 | 0.62 | 4 | 5 | 0
CCN(CC)c1ccc(C=NN2CCN(c3ccccn3)CC2)cc1 | · | 0.7 | · | · | ·
Cc1ccsc1C=C1SC(=O)N(CC(=O)N2CCOCC2)C1=O | · | 0.71 | · | · | ·
CCCOc1ccc(/C=N/NC(=S)Nc2ccccc2[N+](=O)[O-])c(O)c1 | · | · | 10 | 7 | 11*
COc1ccc(NC(=O)CON=C2CCCc3nonc32)c(OC)c1 | · | 0.7 | · | · | ·
S=C(Nc1ccc(Cl)c(Cl)c1)NC1CCN(Cc2ccccc2)CC1 | -6 | 0.58 | 11 | 8 | 11*
COc1ccc(C(=O)NC(=S)NNC(=O)c2cnccn2)cc1 | 4 | 0.43* | -3 | -2 | -5
COc1ccc(-c2sc3ccccc3c2-c2ccc(OCCN(C)C)cc2)cc1 | 1 | 0.47* | 2 | 3 | -3
N#CC(=NNc1ccc(Cl)cc1)C(N)=S | · | 0.45* | · | · | ·
CCN1CC2C3C(=O)N(C)C(=O)C3[C@](CC)(C1=O)N2C(=O)c1ccc(F)cc1 (stereo not given in full) | · | 0.69 | · | · | ·
CCCCNC1=CC(=O)C(NCCCC)=CC1=O | 9 | 0.69 | · | 4 | ·
CC(=O)CC(O)CC(=O)C1OC(=O)CCCCCCCCc2ccccc21 (stereo not given) | · | 0.6 | · | · | ·
Cc1cc(Cl)ccc1NC(=S)NCCC(c1ccccc1)c1ccccc1 | 10 | 0.73 | 11 | 3 | 13*
C#CCOCCOCCOCCNc1nc(OC)nc(N2CCN(C(=O)C(CCC(=O)O)n3cc(C(N)CO)nn3)CC2)n1 (stereo not given) | · | 0.7 | · | · | ·
CCOc1cccc(-c2c(C(=O)NN=Cc3cccnc3)nnn2-c2nonc2N)c1 | · | 0.64 | · | · | ·
N#Cc1c(NC(=O)c2ccccc2)sc2c1CCC2 | -6 | 0.73 | 5 | 3 | 1
NC(=S)Cc1ccc(Cl)cc1Cl | -4 | 0.65 | 1 | 5 | 3
Cc1conc1NC(c1cccs1)c1ccc2cccnc2c1O (stereo not given) | · | · | 13* | · | 13*
SMILES | Tat export inh | E coli growth-1 | AddAB inh | phage Ecoli inh | E coli growth-2
Cc1cc(C)nc(NN=Cc2cn[nH]c2-c2ccc(F)cc2)n1 | · | 0.71 | · | · | ·
CCCCCCCCCCCCCCCC(=O)OC(CC(=O)O)C[N+](C)(C)C (stereo not given) | 54* | 0.64 | -2 | 2 | -2
Cc1nc(N)nc(N)c1CCCc1ccc(Cl)c(Cl)c1 | -16 | 0.41* | 5 | 4 | 4
CCN(Cc1ccccc1)c1ccc(C=NN=C(N)N)cc1 | · | 0.5* | · | · | ·
O=C(CNC(=O)C1COc2ccccc2O1)NN=Cc1ccc(O)cc1O (stereo not given) | · | 0.69 | · | · | ·
COc1ccc(C2C=CCN(Cc3ccncc3)CC(=O)N2Cc2ccc(F)cc2)cc1 (stereo not given) | · | 0.72 | · | · | ·
CCOC(=O)C1CCCN(C(=O)C=Cc2cc(OC)c(OC)c(OC)c2)C1 (stereo not given) | · | 0.68 | · | · | ·
C[n+]1c2n(c3ccccc31)N=C(c1ccc(-c3ccccc3)cc1)CS2 | 17 | 0.3* | 6 | 6 | 2
CON=C(C(=O)NC1C(=O)N2C(C(=O)O)=C(COC(C)=O)CSC12)c1csc(N)n1 (stereo not given) | · | 0.063* | · | · | ·
O=C(Nc1cccnc1)Nc1cc(Cl)cc(Cl)c1 | -11 | 0.5* | 4 | 10 | 4
COc1ccc(NC(=O)N(C)CC2Oc3ccc(NS(=O)(=O)c4ccccc4)cc3C(=O)N(C(C)CO)CC2C)cc1 (stereo not given) | · | 0.71 | · | · | ·
COc1ccc(C=NNC(=S)SCN2C(=O)C3CCC(C)(C2=O)C3(C)C)cc1 (stereo not given) | · | 0.71 | · | · | ·
CC1=NN(C(N)=S)C(=O)C1N=Nc1cccc2ccccc12 (stereo not given) | · | · | 7 | · | 14*
CCn1cc(C(=O)O)c(=O)c2cnc(N3CCN(C(=S)NC(=O)c4ccc(Cl)cc4)CC3)nc21 | · | 0.43* | 4 | · | 4
S=C(NCc1ccc(Cl)cc1)Nc1ccncc1 | 8 | 0.52* | -1 | 1 | -1
CC(SCc1ccccc1)C(=O)NN=Cc1ccc2c(c1)OCO2 (stereo not given) | · | 0.75 | · | · | ·
Cc1nc2c(Br)cc(Br)cc2cc1O | 3 | 0.56* | 4 | 8 | 7
C=CCOC(=O)c1cn(CC)c2nc(C)ccc2c1=O | -9 | 0.52* | 1 | 2 | -1
COC1OC2O[C@@]3(C)CCC4C(C)CCC(C1C)[C@@]24OO3 (stereo not given in full) | · | 0.36* | · | · | ·
Oc1ccc2ccccc2c1C=NNc1nnc(-c2ncc[nH]2)c2ccccc12 | · | 0.67 | · | · | ·
CCOc1ccc(Cc2onc3c2C(=O)CC(C)(C)C3)cc1OCC | 6 | 0.68 | 2 | 2 | 2
O=C1C2C(c3ccc(Cl)cc3)N3C(=O)N(c4cccc(F)c4)C(=O)[C@@]3(Cc3ccccc3)C2C(=O)N1C1CCCCC1 (stereo not given in full) | · | 0.71 | · | · | ·
COc1ccc(C2CC(=O)C=C(c3cccc(C#N)c3)C2)cc1 (stereo not given) | · | 0.67 | · | · | ·
O=c1c2cc([N+](=O)[O-])ccc2sn1-c1ccccc1 | · | · | · | 4 | ·
O=C(NN=Cc1ccc([N+](=O)[O-])o1)C(O)c1ccccc1 (stereo not given) | · | 0.44* | · | · | ·
O=C(CSc1nc2ccccc2[nH]1)Nc1ccc2c(c1)OCCO2 | -5 | 0.62 | 12 | 9 | 10*
c1ccc(CNc2nc(N3CCN(Cc4ccccc4)CC3)nc3ccccc23)cc1 | · | 0.48* | 2 | 3 | 1
COCC1=C(C(=O)OC(C)OC(=O)OC(C)C)N2C(=O)C(NC(=O)C(=NOC)c3csc(N)n3)C2SC1 (stereo not given) | · | 0.28* | · | · | ·
